Records with an inconclusive call do not appear. Values without a mark were called inactive. Activity calls are given as the source filed them. Calls follow the shape of the dose curve; as a rule, active = well fitted inhibition curve with a large enough effect; inconclusive = small, poorly fitted or top-dose-only effect; inactive = flat fitted curve, though single readings scatter.
Test system: CP265
Assay: qHTS profiling for inhibitors of Plasmodium falciparum proliferation (AID 504749); also: nearly all actives have a fitted effect of over 60% in size;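 as to activity, negative = inhibition: 0% = DMSO vehicle and full inhibition = artemisinin control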
Settings: P. falciparum in erythrocytes, SYBR Green DNA, 72 h; series mostly up to 28.7 µM; activity, negative = inhibition: at the top concentration
Method in brief: (§1)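 Readout was DNA-dye fluorescence from lysed cultures, ex 485/em 535 nm. Parasitized red cells had grown 72 h with compound; data scaled between 0.29 uM artemisinin and DMSO wells and corrected using vehicle-only plates.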
Potency is read from the fitted curve at half-maximal effect.

Row | Structure (SMILES) | activity, negative = inhibition | Potency
1 | C[C@H](N)Cc1ccccc1 | 2.19% | –
2 | C[C@]12C=CC(=O)C=C1CC[C@@H]1C2CC[C@]2(C)OC(=O)CCC12 (some centres not stated) | -1.87% | –
3 | OCC(O)[C@H]1O[C@@H]2O[C@H](C(Cl)(Cl)Cl)O[C@@H]2[C@H]1O (some centres not stated) | 3.7% | –
4 | CC1(C)[C@@H](C=C(Cl)Cl)[C@@H]1C(=O)OCc1c(F)c(F)cc(F)c1F | 9.55% | –
5 | CC1(C)S[C@@H]2[C@H](N)C(=O)N2C1C(=O)O (some centres not stated) | 6.4% [at 12.8 µM] | –
6 | C=C1Nc2ccccc2C(=O)N1c1ccccc1C | 0.531% | –
7 | CC1OC(O[C@H]2C[C@@H](O)[C@]3(CO)[C@@H]4C(CC[C@]3(O)C2)[C@@]2(O)CC[C@H](C3=CC(=O)OC3)[C@@]2(C)C[C@H]4O)C(O)C(O)C1O (some centres not stated) | -0.894% | –
8 | O=[N+]([O-])OC1CO[C@H]2C(O[N+](=O)[O-])COC12 (some centres not stated) | 3.33% | –
9 | CCOC(=O)/C=C(C)/C=C/CC(C)CCCC(C)C (configuration not stated) | -4.01% | –
10 | [S]=[Sb][S][Sb]=[S] | 3.59% | –
11 | CN1C2CCC1C(C(=O)O)C(OC(=O)c1ccccc1)C2 (configuration not stated) | 5.93% | –
12 | C[C@@H]1CC[C@H]2[C@@H](C)C(=O)O[C@@H]3OC4(C)CC[C@@H]1C32OO4 (some centres not stated) | – | 7.9 nM (active)
13 | Cc1ccc2c(c1)[C@@H]1CN(C)CC[C@H]1N2 | 0.486% | –
14 | Nc1nc(O)c(-c2ccccc2)o1 | 2.13% | –
15 | C=CC[N+]1(C)CCC23c4c5ccc(O)c4O[C@H]2C(=O)CC[C@@]3(O)C1C5 (some centres not stated) | 2.77% | –
16 | OC[C@@H](O)[C@H]1O[C@@H]2OC(C(Cl)(Cl)Cl)O[C@H]2[C@H]1O (some centres not stated) | 0.562% | –
17 | CCCCCCC(=O)O[C@H]1CC[C@H]2[C@@H]3CCC4CC(=O)C=C(C)[C@]4(C)[C@H]3CC[C@]12C (some centres not stated) | -14.5% | –
18 | Cc1cc(C)cc(C(=O)OC2CC3CCC(C2)N3C)c1 (configuration not stated) | -9.9% | –
19 | CCCN1CCCC2Cc3nc(N)ncc3CC21 (configuration not stated) | 3.71% | –
20 | COc1ccc2c3c1O[C@H]1[C@@H](O)C=C[C@H]4C(C2)NCCC341 (some centres not stated) | 0.308% | –
21 | CCCCCC(O)C1C(=O)OC(C)C(O)\C=C/C=C\C=C/C=C\C=C(\C)C(O)C(O)C(O)CC(O)CC(O)CC(O)CC(O)CC1O (configuration not stated) | 2.84% | –
22 | CCCCCc1cc(O)c2c(c1)OC(C)(C)C1CC=C(C)CC21 (configuration not stated) | – | 3550 nM (active)

Test system: CP266
Assay: as above
Settings: P. falciparum in erythrocytes, SYBR Green DNA, 72 h; series mostly up to 28.7 µM; activity, negative = inhibition: at the top concentration
Method in brief: as §1

Row | Structure (SMILES) | activity, negative = inhibition | Potency
23 | C[C@H](N)Cc1ccccc1 | 0.485% | –
24 | C[C@]12C=CC(=O)C=C1CC[C@@H]1C2CC[C@]2(C)OC(=O)CCC12 (some centres not stated) | 0.0459% | –
25 | OCC(O)[C@H]1O[C@@H]2O[C@H](C(Cl)(Cl)Cl)O[C@@H]2[C@H]1O (some centres not stated) | 3.36% | –
26 | CC1(C)[C@@H](C=C(Cl)Cl)[C@@H]1C(=O)OCc1c(F)c(F)cc(F)c1F | 1.37% | –
27 | CC1(C)S[C@@H]2[C@H](N)C(=O)N2C1C(=O)O (some centres not stated) | -2.86% [at 12.8 µM] | –
28 | C=C1Nc2ccccc2C(=O)N1c1ccccc1C | 5.51% | –
29 | CC1OC(O[C@H]2C[C@@H](O)[C@]3(CO)[C@@H]4C(CC[C@]3(O)C2)[C@@]2(O)CC[C@H](C3=CC(=O)OC3)[C@@]2(C)C[C@H]4O)C(O)C(O)C1O (some centres not stated) | 3.22% | –
30 | O=[N+]([O-])OC1CO[C@H]2C(O[N+](=O)[O-])COC12 (some centres not stated) | -7.56% | –
31 | CCOC(=O)/C=C(C)/C=C/CC(C)CCCC(C)C (configuration not stated) | 1.23% | –
32 | [S]=[Sb][S][Sb]=[S] | 4.27% | –
33 | CN1C2CCC1C(C(=O)O)C(OC(=O)c1ccccc1)C2 (configuration not stated) | -4.67% | –
34 | C[C@@H]1CC[C@H]2[C@@H](C)C(=O)O[C@@H]3OC4(C)CC[C@@H]1C32OO4 (some centres not stated) | – | 19 nM (active)
35 | C=CC[N+]1(C)CCC23c4c5ccc(O)c4O[C@H]2C(=O)CC[C@@]3(O)C1C5 (some centres not stated) | 5.38% | –
36 | OC[C@@H](O)[C@H]1O[C@@H]2OC(C(Cl)(Cl)Cl)O[C@H]2[C@H]1O (some centres not stated) | 0.545% | –
37 | CCCCCCC(=O)O[C@H]1CC[C@H]2[C@@H]3CCC4CC(=O)C=C(C)[C@]4(C)[C@H]3CC[C@]12C (some centres not stated) | -13.2% | –
38 | Cc1cc(C)cc(C(=O)OC2CC3CCC(C2)N3C)c1 (configuration not stated) | -6.72% | –
39 | CCCN1CCCC2Cc3nc(N)ncc3CC21 (configuration not stated) | -17.2% | –
40 | COc1ccc2c3c1O[C@H]1[C@@H](O)C=C[C@H]4C(C2)NCCC341 (some centres not stated) | -3.46% | –
41 | CCCCCC(O)C1C(=O)OC(C)C(O)\C=C/C=C\C=C/C=C\C=C(\C)C(O)C(O)C(O)CC(O)CC(O)CC(O)CC(O)CC1O (configuration not stated) | -4.92% | –
42 | CCCCCc1cc(O)c2c(c1)OC(C)(C)C1CC=C(C)CC21 (configuration not stated) | – | 12000 nM (active)

Source: PubChem BioAssay (NCATS)
